Experimental data: PubChem BioAssay (NCI)
This is part of a sample that, as a whole, favours compounds with a hit. Of some 83,000 tested, about 20% had one in any assay.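 Values shown are percent growth following 48 h exposure of cells in 96-well plates to a single concentration of compound; below 10 was considered active.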 Unmarked numbers belong to inactive results. Activity calls are given as the source filed them.

These molecules were tested on MDA-MB-435 melanoma (assay: NCI-60 one-dose screen, 48 h (100 = growth as untreated, 0 = no growth, -100 = all killed)). Settings: 10 µM.

| Compound | growth |
| --- | --- |
| O=C(NO)c1ccc(CNC(=O)[C@H]2Cc3c([nH]c4ccccc34)[C@H](c3ccccc3)N2)cc1 | 5.21% (active) |
| COc1ccc2cc([C@H](C)C(=O)NCc3ccccc3)ccc2c1 | -13.2% (active) |
| Cc1noc2c(Cc3ccccc3)nn(CC(=O)N/N=C/c3ccc(F)cc3)c(=O)c12 | 71.1% |
| COc1cnc2c(c1)C(=O)c1c-2n(CCCNCCO)c(=O)c2cc(OC)c(OC)cc12 | 49.7% |
| CN1CCc2c(sc3ncnc(N/N=C/c4cn(-c5ccccc5)nc4-c4ccc(Cl)cc4)c23)C1 | 41.9% |
| N#Cc1c(NC(=O)c2ccc(C(F)(F)F)cc2C(F)(F)F)sc2c1CCC(=O)C2 | -53.6% (active) |
| O=C1N/C(=N\c2nccs2)S/C1=C\c1cccs1 | 41.9% |
| CC(=O)c1ccc(Nc2nc(SC(C)C)nc(-c3ccccc3)c2C#N)cc1 | 47.4% |
| O=C(CNc1nc(-c2ccccc2)cs1)Nc1ccc([N+](=O)[O-])cc1Cl | 44% |
| O=C(NO)c1ccc(Cn2ccc3c(Nc4ccccc4)ncnc32)cc1 | 9.97% (active) |
| O=C(NO)c1ccc(CN2CCN(c3nc(-c4ccccc4)c4ccccc4n3)CC2)cc1 | 27.8% |

The molecules below were run on SW-620 colon in the same assay as above. Settings: 10 µM.

| Compound | growth |
| --- | --- |
| COc1ccc(-c2cc(C(=O)N=Nc3c(O)[nH]c4ccc(Br)cc34)c3ccccc3n2)cc1 | -59.9% (active) |
| CC(=O)c1ccc(Nc2nc(SCCC(C)C)nc(-c3ccc(F)cc3)c2C#N)cc1 | 68.5% |
| Clc1cccc(N/N=C/c2c[nH]c3ccccc23)n1 | 52.1% |
| O=[N+]([O-])c1ccc(-c2nc(-c3ccccc3)c(-c3ccccc3)n2-c2ccc(S(=O)(=O)Nc3ncccn3)cc2)cc1 | 51.1% |
| O=C(CSc1nnc(-c2ccc3nc(-c4ccc(Cl)cc4)[nH]c3c2)o1)Nc1ccc(Cl)cc1 | -69.9% (active) |
| CCOC(=O)c1c(CSc2ccccc2)n(C)c2cc(CN(C)C)c(O)c(CN(C)C)c12 | 23.1% |
| N#Cc1c(NC(=O)c2cccc(C(F)(F)F)c2)sc2c1CCC(O)=C2 | 35.4% |
| Cc1ccc(-c2nc(Nc3ccc(S(N)(=O)=O)cc3)c3ccccc3n2)cc1 | 32.2% |
| Cc1ccc2nc(COc3ccc(C(=O)NNC(=S)NC(=O)c4ccccc4)cc3)[nH]c2c1 | 39.5% |
| O=C(CNc1nc(-c2ccccc2)cs1)Nc1cccc([N+](=O)[O-])c1 | -66.7% (active) |
| CC(=O)Nc1ccc(-c2cn(-c3cccc(C(=O)Nc4cccc(OC(F)(F)F)c4)c3)nn2)cn1 | 90.1% |
| OCCCNc1oc(-c2ccccc2)nc1[P+](c1ccccc1)(c1ccccc1)c1ccccc1 | 11.5% |
| CC(C)Sc1nc(NC2CC2)c(C#N)c(-c2ccccc2)n1 | 100% |
| OCCNc1oc(-c2ccccc2)nc1[P+](c1ccccc1)(c1ccccc1)c1ccccc1 | 13.5% |
| C/C(=C\c1ccc(O)cc1O)c1ccc2ccc(O)cc2[o+]1 | 44.8% |
| Cc1noc2c(Cc3ccc([N+](=O)[O-])cc3)nn(CC(=O)N/N=C/c3ccc(Cl)cc3)c(=O)c12 | 68.2% |
| CCOC(=O)CNC(=O)CN(Cc1ccccc1)C(=O)[C@@]1(C)CCC[C@]2(C)[C@H]3CC4C(C(C)C)=C[C@]3(CC[C@H]21)[C@@H]1C(=O)CCC(=O)[C@H]41 | 49.8% |
| O=C(CSc1nnc(-c2c[nH]c3ccccc23)n1-c1ccccc1)c1ccc(Cl)cc1 | 70.3% |
| COc1ccc(-c2cc(C(=O)N=Nc3c(O)[nH]c4ccc(F)cc34)c3ccccc3n2)cc1 | 41.1% |

| Compound | growth |
| --- | --- |
| O=C1Nc2ccc(Cl)cc2/C1=C/c1ccc(OCc2ccccn2)cc1 | 47.5% |
| Cc1noc2c(Cc3ccccc3)nn(CC(=O)N/N=C/c3ccc(Cl)cc3)c(=O)c12 | 51.7% |
| COc1ccc2[nH]c(=O)c(CSc3cccc(N)c3)cc2c1 | 25% |
| COc1ccc(C(=O)/C=C/c2cc(F)cc(C(F)(F)F)c2)cc1S(N)(=O)=O | -90.6% (active) |
| Nc1cc(-c2cccc(C(=O)NCc3ccc4c(c3)OCO4)c2)ccn1 | 110% |
| Cc1ccc(/C(N)=N/c2sc(-c3ccccc3)nc2-c2ccccc2)cc1 | 79.4% |
| CN(C(=O)c1ccc(C(C)(C)C)cc1)c1sc2c(c1C#N)CCC(=O)C2 | -42.3% (active) |
| O=C(NO)c1ccc(CNC(=O)[C@H]2Cc3c([nH]c4ccccc34)[C@H](c3ccccc3)N2)cc1 | -43.7% (active) |
| COc1ccc2cc([C@H](C)C(=O)NCc3ccccc3)ccc2c1 | 29.3% |
| Cc1noc2c(Cc3ccccc3)nn(CC(=O)N/N=C/c3ccc(F)cc3)c(=O)c12 | 79.9% |
| COc1cnc2c(c1)C(=O)c1c-2n(CCCNCCO)c(=O)c2cc(OC)c(OC)cc12 | 38.4% |
| CN1CCc2c(sc3ncnc(N/N=C/c4cn(-c5ccccc5)nc4-c4ccc(Cl)cc4)c23)C1 | 10.8% |
| N#Cc1c(NC(=O)c2ccc(C(F)(F)F)cc2C(F)(F)F)sc2c1CCC(=O)C2 | -43.7% (active) |
| O=C1N/C(=N\c2nccs2)S/C1=C\c1cccs1 | 30% |
| CC(=O)c1ccc(Nc2nc(SC(C)C)nc(-c3ccccc3)c2C#N)cc1 | 34.9% |
| O=C(CNc1nc(-c2ccccc2)cs1)Nc1ccc([N+](=O)[O-])cc1Cl | 23.2% |
| O=C(NO)c1ccc(Cn2ccc3c(Nc4ccccc4)ncnc32)cc1 | -61.8% (active) |
| O=C(NO)c1ccc(CN2CCN(c3nc(-c4ccccc4)c4ccccc4n3)CC2)cc1 | 15.6% |
